Experimental findings from PubChem BioAssay (EPA / NIEHS) are described below.

Assay [1] addresses Estrogen receptor (Homo sapiens) (UniProt P03372). Nature of the assay: OT_ERa_GFPERaERE_0120: Odyssey Thera (OT) 2-hour HeLa Transcription Induction Assay for Estrogen Receptor (AID 2283382). The gist of the method: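 Cells (human cervical HeLa) receive compound, incubate 2 hours, then are imaged for fluorescent reporter induction. Images are quantified by high content analysis, and activity is fitted as gain of signal against DMSO.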

Assay [2] has as its target Retinoic acid receptor RXR-alpha (Homo sapiens) (UniProt P19793). Nature of the assay: OT_NURR1_NURR1RXRa_0480: Odyssey Thera (OT) 8-hour HEK293T Protein Complementation Assay for Nurr1/retinoid X receptor (RXR) (AID 2283385). In a few lines: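 Interaction of bait and prey reconstitutes a functional reporter, whose fluorescence was measured in HEK293T cells dosed with compound for 8 hours. Signal gain relative to DMSO defined the single endpoint.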

For assay [3] the target is unchanged. Briefly: OT_NURR1_NURR1RXRa_1440: Odyssey Thera (OT) 24-hour HEK293T Protein Complementation Assay for Nurr1/retinoid X receptor (RXR) (AID 2283386). The gist of the method: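 Steps: fragment-tagged Nurr1 and RXRα expressed in HEK293T; compounds added; after 24 h, complemented reporter quantified by fluorescence intensity; signal increase over DMSO fitted as the single endpoint.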

For assay [4], the target named is Peroxisome proliferator-activated receptor gamma (Homo sapiens) (UniProt P37231). Briefly: OT_PPARg_PPARgSRC1_0480: Odyssey Thera (OT) 8-hour Protein-Complementation Assay for Peroxisome Proliferator-activated Receptor Gamma / SRC-1 Co-activator (AID 2283387).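 Further: nuclear to cytoplasmic split Venus YFP fluorescence ratio reporting PPARg SRC-1 interaction.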 In a few lines:
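Read-out: 488 nm N/C fluorescence ratio from complemented Venus YFP fragments, ≥350 cells per image, gain-of-signal fitted against DMSO baseline. Fusions of PPARg/SRC-1 with IFP1/IFP2 expressed transiently in HEK293T; compounds applied 8 h.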

Assay [5] shares this target. Nature of the assay: OT_PPARg_PPARgSRC1_1440: Odyssey Thera (OT) 24-hour Protein-Complementation Assay for Peroxisome Proliferator-activated Receptor Gamma/ SRC-1 Co-activator (AID 2283388).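 Further: nuclear to cytoplasmic ratio of reconstituted Venus YFP fluorescence in fixed imaged cells.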 In a few lines:
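Readout: nuclear-to-cytoplasmic 488 nm fluorescence ratio, ≥350 cells per image, 8 images per well, after 24 h compound exposure of HEK293T expressing PPARg/SRC-1 split-YFP fusions. Activity fitted in positive direction against DMSO.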

The target of assay [6] is Bile acid receptor (Homo sapiens) (UniProt Q96RI1). Briefly: OT_FXR_FXRSRC1_0480: Odyssey Thera (OT) 8-hour HEK293T Protein-Complementation Assay for Farnesoid X receptor/SRC-1 Co-activator (AID 2283383). In a few lines: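 PCA, HEK293T, 8 h compound exposure; FXR–SRC-1 binding reconstitutes split reporter; fluorescence intensity; positive-direction fit vs DMSO.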
Bile acid receptor (Homo sapiens), sequence (Q96RI1 whole entry, looked up): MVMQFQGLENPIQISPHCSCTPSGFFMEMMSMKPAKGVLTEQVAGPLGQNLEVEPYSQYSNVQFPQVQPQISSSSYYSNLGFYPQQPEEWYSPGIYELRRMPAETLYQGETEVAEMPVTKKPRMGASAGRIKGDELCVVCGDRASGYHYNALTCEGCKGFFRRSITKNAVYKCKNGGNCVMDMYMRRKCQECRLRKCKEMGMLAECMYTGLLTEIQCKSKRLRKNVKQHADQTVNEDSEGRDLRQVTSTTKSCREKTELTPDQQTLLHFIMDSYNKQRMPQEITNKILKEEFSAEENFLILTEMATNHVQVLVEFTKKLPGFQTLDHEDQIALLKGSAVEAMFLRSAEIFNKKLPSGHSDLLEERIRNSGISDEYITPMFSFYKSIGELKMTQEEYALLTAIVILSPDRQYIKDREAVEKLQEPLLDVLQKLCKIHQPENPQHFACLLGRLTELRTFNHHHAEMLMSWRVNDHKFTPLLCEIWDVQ
The target is the same in assay [7]. Nature of the assay: OT_FXR_FXRSRC1_1440: Odyssey Thera (OT) 24-hour HEK293T Protein-Complementation Assay for Farnesoid X receptor/SRC-1 Co-activator (AID 2283384). In a few lines:
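Measures ligand-driven FXR–SRC-1 co-activator recruitment in HEK293T via fragment complementation, fluorescence intensity at 24 h. DMSO served as negative control and baseline for gain-of-signal fitting.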

A short description of assay [8]: CEETOX_H295R_11DCORT: CeeTox H295R High-throughput Steroidogenesis Assay for 11-Deoxycortisol (11DCORT) (AID 2283432; active means hit-call score of the fitted dose curve at least 0.9, where 1 is the maximum; inactive means score below 0.9;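 on AC50: human adrenal H295R cells prestimulated with 10 µM forskolin for 48 h; 11-deoxycortisol secreted into the medium measured by LC-MS/MS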). To be noted: actives raise or lower the signal. In a few lines:
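H295R cells; 10 uM forskolin prestim 48 h; compound in 0.1% DMSO 48 h; media extracted with MTBE; 11-deoxycortisol by LC-MS/MS, 7-point standard curve; gain/loss vs DMSO baseline; viability by MTT in same wells.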

Assay [9] in a line: CEETOX_H295R_OHPREG: CeeTox H295R High-throughput Steroidogenesis Assay for OH-Pregnenolone (OHPREG) (AID 2283434; active means hit-call score of the fitted dose curve at least 0.9, where 1 is the maximum; inactive means score below 0.9). Conditions: actives raise or lower the signal. The gist of the method: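 Readout: HPLC-MS/MS of 17alpha-hydroxypregnenolone in medium after 48 h chemical exposure of H295R cells pretreated with forskolin. Values fitted bidirectionally relative to DMSO; chemicals reducing viability to 20–70% were retested after 10-fold dilution.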

Assay [10] can be described thus: CEETOX_H295R_OHPROG: CeeTox H295R High-throughput Steroidogenesis Assay for OH-Progesterone (OHPROG) (AID 2283435; active means hit-call score of the fitted dose curve at least 0.9, where 1 is the maximum; inactive means score below 0.9;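 on AC50: human adrenal H295R cells primed 48 h with 10 µM forskolin; 17alpha-hydroxyprogesterone secreted into medium measured by HPLC-MS/MS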). Conditions: actives raise or lower the signal. The gist of the method:
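Steps: seed H295R cells and adhere overnight; stimulate with 10 uM forskolin for 48 h; replace with chemical-containing medium (0.1% DMSO) for 48 h; extract medium with MTBE; quantify 17alpha-hydroxyprogesterone by reverse-phase C18 HPLC-MS/MS against a 7-point curve.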

Assay [11] can be described thus: CEETOX_H295R_CORTISOL: CeeTox H295R High-throughput Steroidogenesis Assay for Cortisol (AID 2283438; active means hit-call score of the fitted dose curve at least 0.9, where 1 is the maximum; inactive means score below 0.9). Conditions: actives raise or lower the signal. In a few lines: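 Cortisol synthesis by H295R cells is measured 48 h after chemical dosing, following a 48 h stimulation with 10 uM forskolin. Hormone is extracted and quantified by HPLC-MS/MS, and activity is fitted bidirectionally against the DMSO control.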

Assay [12] in a line: CEETOX_H295R_DOC: CeeTox H295R High-throughput Steroidogenesis Assay for DOC (AID 2283439; active means hit-call score of the fitted dose curve at least 0.9, where 1 is the maximum; inactive means score below 0.9). Conditions: actives raise or lower the signal. In a few lines:
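Steps: seed H295R, adhere overnight; 10 uM forskolin 48 h; replace with chemical medium (0.1% DMSO) 48 h; collect medium, MTBE extraction, HPLC-MS/MS for DOC. Viability then checked by MTT; cytotoxic chemicals diluted until viability ≥70%.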

Assay [13] is described as follows: CEETOX_H295R_ESTRADIOL: CeeTox H295R High-throughput Steroidogenesis Assay for Estradiol (AID 2283440; active means hit-call score of the fitted dose curve at least 0.9, where 1 is the maximum; inactive means score below 0.9;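 further: estradiol secreted into medium quantified by LC-MS/MS after dansyl derivatisation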). Conditions: actives raise or lower the signal. The gist of the method:
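H295R, 48 h forskolin (10 uM) prestim → 48 h compound, 0.1% DMSO final. Estradiol in medium: MTBE extraction, dansyl chloride derivatization, LC-MS/MS. Fit bidirectional vs DMSO baseline; MTT viability in same wells.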

Assay [14] is described as follows: CEETOX_H295R_ESTRONE: CeeTox H295R High-throughput Steroidogenesis Assay for Estrone (AID 2283441; active means hit-call score of the fitted dose curve at least 0.9, where 1 is the maximum; inactive means score below 0.9;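 on AC50: human adrenal H295R cells prestimulated with forskolin for two days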). Conditions: actives raise or lower the signal. In a few lines: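 Estrone secreted into medium quantified by LC-MS/MS after dansyl chloride derivatization, following 48 h chemical exposure (0.1% DMSO final) of forskolin-prestimulated (10 uM, 48 h) H295R cells; gain or loss fitted against DMSO; MTT viability in same wells.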

A short description of assay [15]: CEETOX_H295R_PROG: CeeTox H295R High-throughput Steroidogenesis Assay for Progesterone (PROG) (AID 2283442; active means hit-call score of the fitted dose curve at least 0.9, where 1 is the maximum; inactive means score below 0.9;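 on AC50: human H295R adrenal cells primed with 10 µM forskolin before dosing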). To be noted: actives raise or lower the signal. The gist of the method:
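Progesterone read-out: HPLC-MS/MS on MTBE extracts of conditioned medium after 48 h chemical exposure of forskolin-primed (10 uM, 48 h) H295R cells. Gain or loss of signal was fitted relative to DMSO baseline.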

SMILES strings stand for the structures. Records with an inconclusive call do not appear. Activity calls are given as the source filed them. How the source made its calls, unless noted: active means hit-call score of the fitted dose curve at least 0.9, where 1 is the maximum; inconclusive means response in the unintended direction; inactive means score below 0.9.

Retinoic acid receptor RXR-alpha (Homo sapiens), sequence (P19793 whole entry, looked up): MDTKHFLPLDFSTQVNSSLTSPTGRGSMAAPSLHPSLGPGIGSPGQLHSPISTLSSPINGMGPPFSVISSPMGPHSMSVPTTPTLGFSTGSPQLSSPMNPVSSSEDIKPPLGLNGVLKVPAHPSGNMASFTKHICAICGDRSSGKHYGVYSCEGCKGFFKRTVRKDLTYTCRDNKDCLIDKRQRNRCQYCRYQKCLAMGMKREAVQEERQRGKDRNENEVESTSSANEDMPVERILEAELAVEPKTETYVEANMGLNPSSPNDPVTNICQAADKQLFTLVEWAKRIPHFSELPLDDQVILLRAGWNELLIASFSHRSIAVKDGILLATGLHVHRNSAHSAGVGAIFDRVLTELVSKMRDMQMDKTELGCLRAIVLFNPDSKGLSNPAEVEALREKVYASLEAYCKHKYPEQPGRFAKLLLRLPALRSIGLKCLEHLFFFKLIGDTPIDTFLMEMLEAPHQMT
Peroxisome proliferator-activated receptor gamma (Homo sapiens), sequence (P37231 whole entry, looked up, the tested form may be a part): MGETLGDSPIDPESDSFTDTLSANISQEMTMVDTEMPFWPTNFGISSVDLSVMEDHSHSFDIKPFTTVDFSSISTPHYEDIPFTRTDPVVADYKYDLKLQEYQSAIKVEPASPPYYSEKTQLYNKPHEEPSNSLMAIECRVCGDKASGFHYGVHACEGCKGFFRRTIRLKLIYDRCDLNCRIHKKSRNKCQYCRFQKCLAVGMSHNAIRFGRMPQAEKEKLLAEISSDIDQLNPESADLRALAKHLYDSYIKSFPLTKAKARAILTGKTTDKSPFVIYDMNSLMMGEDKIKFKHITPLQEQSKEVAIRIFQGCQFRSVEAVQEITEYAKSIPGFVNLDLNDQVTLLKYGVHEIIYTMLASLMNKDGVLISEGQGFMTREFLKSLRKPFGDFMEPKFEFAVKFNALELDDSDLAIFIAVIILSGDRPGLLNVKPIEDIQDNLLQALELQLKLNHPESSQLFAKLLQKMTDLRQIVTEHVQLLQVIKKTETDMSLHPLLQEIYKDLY
Estrogen receptor (Homo sapiens), sequence (P03372 whole entry, looked up): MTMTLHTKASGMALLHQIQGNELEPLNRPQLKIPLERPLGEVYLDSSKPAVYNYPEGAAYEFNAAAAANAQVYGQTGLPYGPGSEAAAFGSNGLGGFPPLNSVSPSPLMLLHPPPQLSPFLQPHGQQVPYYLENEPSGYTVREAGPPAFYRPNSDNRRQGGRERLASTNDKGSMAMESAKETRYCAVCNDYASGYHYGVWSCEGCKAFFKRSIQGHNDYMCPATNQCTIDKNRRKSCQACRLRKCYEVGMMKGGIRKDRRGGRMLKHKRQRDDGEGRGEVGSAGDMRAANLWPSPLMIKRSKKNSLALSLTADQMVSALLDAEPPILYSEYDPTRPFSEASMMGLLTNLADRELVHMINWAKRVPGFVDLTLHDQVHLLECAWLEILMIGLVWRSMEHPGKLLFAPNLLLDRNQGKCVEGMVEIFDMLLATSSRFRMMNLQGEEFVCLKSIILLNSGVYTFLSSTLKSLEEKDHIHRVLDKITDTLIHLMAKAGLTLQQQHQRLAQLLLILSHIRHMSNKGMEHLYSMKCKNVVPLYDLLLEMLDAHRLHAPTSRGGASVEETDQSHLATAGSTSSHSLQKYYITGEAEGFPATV

In the case of `O=C(O)CS`, the outcome in assay [1], in assay [2], in assay [3], in [4] and in assay [5] was inactive.

Take `OC[C@H]1O[C@@H](O[C@H]2[C@H](O)[C@@H](O)[C@H](O)O[C@@H]2CO)[C@H](O)[C@@H](O)[C@H]1O`: the molecule was classed as inactive in [1], in assay [6], in assay [7], in assay [4] and in assay [5].

Consider `CC1=CCC(=C(C)C)CC1`, for which the molecule was classed as inactive in assay [1] and in [2]. Moreover, in assay [3], the AC50 (as a rule, the concentration giving half of the maximal activity seen) was 77.4 µM (active).

`c1ccc(Cc2ccccc2)cc1`: the AC50 in [1] was 7.03 µM (active). The result in assay [7], in assay [2] and in [5] was inactive.

Regarding `CCCc1ccc(O)cc1`, the call in [1], in assay [6], in assay [7], in assay [2], in [3] and in assay [4] was inactive. Besides, the call in [5], in assay [8], in assay [9], in assay [10], in [11] and in [12] was inactive. The result in [13], in assay [14] and in assay [15] was inactive.

Take `CCCCCCCCOC(=O)c1ccc(O)cc1`: the results for the AC50 in assay [1], in assay [2] and in assay [3] were 3.43 µM (active), 74.7 µM (active) and 92.8 µM (active), respectively.

Turning to `CCOCC(C)O` (stereo unspecified), the result in assay [1], in [7], in assay [2], in assay [3], in assay [4] and in assay [5] was inactive.

For `NC(=O)c1cccnc1`, the molecule was called inactive in assay [1], in assay [6], in [7], in assay [2], in [4] and in [5]. Besides, the AC50 in assay [3] was 82.4 µM (active).

For `CCC(C)(CCCC(C)C)OC(C)=O` (stereo unspecified), the molecule was called inactive in [1], in assay [6], in [7], in [2], in assay [4] and in [5].

Regarding `CC(=O)C1=C(C)[C@@H]2C[C@@]3(C1)[C@H](C)CC[C@H]3C2(C)C`, the outcome in [1], in assay [7], in assay [4], in assay [5], in assay [9] and in assay [10] was inactive. For the same molecule, the result in [13], in assay [14] and in assay [15] was inactive. Moreover, the AC50 was 37.2 µM (active) in assay [6], 72.4 µM (active) in [2] and 90 µM (active) in [3].

As for `C=C(C)C(=O)OCCC(C)OC(=O)C(=C)C` (stereo unspecified), the molecule was called inactive in assay [1], in assay [2], in assay [3], in assay [4] and in [5].

On to `CCC(C)C1CCCCC1=O` (stereo unspecified), for which the molecule was classed as inactive in [1], in assay [2], in assay [3], in assay [4] and in assay [5].

Turning to `CC(=O)CC(=O)N(C)C`, the outcome in [1], in [7] and in [3] was inactive.

Take `CCC(=O)OC(C)(C)C1CC=C(C)CC1` (stereo unspecified): the molecule was classed as inactive in [1], in assay [7], in [3], in [4] and in assay [5]. For the same molecule, in assay [6], the AC50 is 83.9 µM (active).

With `O=S(=O)(O)c1cc(S(=O)(=O)O)c2c(N=Nc3ccccc3)c(O)ccc2c1`, the call in [1] and in assay [6] was inactive.

Regarding `CC12CCC(C1)C(C)(C)C2O` (stereo unspecified), the call in assay [1], in [7], in assay [2], in assay [3], in assay [4] and in [5] was inactive.

On to `CCc1cccc(O)c1`, for which the call in [1], in [6], in assay [7], in [3], in [4] and in assay [5] was inactive.

Take `CC(=O)c1ccc2ccccc2c1`: the outcome in assay [1], in assay [6], in [7], in assay [3], in assay [4] and in assay [5] was inactive. Also, the molecule was classed as inactive in [8], in assay [9], in assay [11], in [12], in assay [13] and in [14]. The call in assay [15] was inactive. Moreover, in assay [10], the AC50 was 50 µM (active).

As for `CC(C)(CO)CO`, the molecule was called inactive in [1], in assay [2] and in assay [3].

For `CCCCCCCCOC(C)=O`, the molecule was classed as inactive in assay [1], in assay [2], in assay [3], in assay [4] and in assay [5].

Consider `CCCCCC(=O)O[C@]1(C(C)=O)CC[C@H]2[C@@H]3CCC4=CC(=O)CC[C@]4(C)[C@H]3CC[C@@]21C`, for which the outcome in [1], in [4], in [5], in [10] and in assay [12] was inactive. For the same molecule, the AC50 was 5.16 µM (active) in [6]; 11.6 µM (active) in assay [7]; 11.9 µM (active) in [2]; 26.3 µM (active) in assay [3]; 13.3 µM (active) in assay [8]; 11.4 µM (active) in [9]. Besides, the AC50 in [11] was 6.66 µM (active); in assay [13], 13.4 µM (active); in [14] it was 13.2 µM (active); in assay [15], 4.56 µM (active).

As for `O=C1OC2(c3ccc(O)cc3Oc3cc(O)ccc32)c2ccccc21`, the call in [1], in assay [4] and in assay [5] was inactive. Besides, the figures for the AC50 in [6] and in [7] were 13.1 µM (active) and 11.4 µM (active), respectively.

With `CCCCC/C=C\C=C\C(=O)OCC`, the call in assay [1], in [2], in assay [4] and in assay [5] was inactive. Besides, the AC50 in [7] is 81 µM (active).

Regarding `CC(C)CCCC(C)(C)O`, the result in [1], in assay [2], in assay [3], in [4] and in assay [5] was inactive.

For the molecule `C1=COCCC1`, the result in assay [1], in [6], in assay [2], in [4] and in assay [5] was inactive.

In the case of `CC1=CCC(C(C)C)=CC1`, the call in assay [1], in assay [2] and in [3] was inactive.

Take `CC(=O)C1C(=O)C=C(C)OC1=O` (stereo unspecified): the result in assay [1], in assay [6], in [7], in [2], in assay [3] and in assay [4] was inactive. Also, the call in assay [5] was inactive.
